Bioassay records deposited in PubChem by National Center for Advancing Translational Sciences (NCATS).
Only some compounds are listed: those with a hit (about 19% of all), similar ones and a draw of the others.
TDP1 block = blocks human tyrosyl-DNA phosphodiesterase 1; Q9NUW8; recombinant TDP1, AlphaScreen DNA substrate cleavage; Potency, µM (series often up to 130 µM), for inactives: top-dose activity change, negative = inhibition, usual class: inhibitors; 350,000 compounds, 0.28% hits; AID 485290; note: potency is the fitted concentration of half-maximal effect; nearly all actives have a fitted effect of over 40% in size
Target sequence (Q9NUW8 whole entry, looked up): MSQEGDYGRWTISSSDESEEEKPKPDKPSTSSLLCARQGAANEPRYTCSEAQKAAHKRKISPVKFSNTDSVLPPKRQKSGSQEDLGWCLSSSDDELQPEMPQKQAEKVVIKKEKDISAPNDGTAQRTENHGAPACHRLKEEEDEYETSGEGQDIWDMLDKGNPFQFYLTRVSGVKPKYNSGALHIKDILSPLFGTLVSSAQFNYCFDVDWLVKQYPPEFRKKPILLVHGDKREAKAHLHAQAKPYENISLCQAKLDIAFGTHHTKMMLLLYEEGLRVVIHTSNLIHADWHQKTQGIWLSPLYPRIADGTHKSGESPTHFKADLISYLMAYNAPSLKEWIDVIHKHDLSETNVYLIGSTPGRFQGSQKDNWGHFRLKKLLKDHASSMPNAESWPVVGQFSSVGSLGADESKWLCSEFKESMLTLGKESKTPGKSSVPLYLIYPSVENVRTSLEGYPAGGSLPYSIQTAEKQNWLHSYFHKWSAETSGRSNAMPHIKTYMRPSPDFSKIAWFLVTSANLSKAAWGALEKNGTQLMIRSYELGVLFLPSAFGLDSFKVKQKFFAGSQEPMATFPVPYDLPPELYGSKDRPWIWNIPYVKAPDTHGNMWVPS
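AlphaScreen read-out: signal falls as enzyme removes the 3' tyrosine-FITC from a 5'-biotinylated DNA oligo (15 nM, 5 min, RT). Enzyme was E. coli-made recombinant Tdp1 at 1 nM, exposed to compound for 15 min beforehand; beads 10 ug/ml, 10 min.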
Giardia kill = Giardia lamblia killing. AID 540267. activity change, % at 7.66 µM, hits read low. Giardia lamblia trophozoite viability. 340,000 compounds, 0.15% hits; in the data active = activity change below about -80%; inconclusive = between about -30% and that limit;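 note: parasites exposed to compound for two days anaerobically before the ATP read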
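Giardia trophozoites, 100 cells per well, were exposed to compounds for 48 hrs at 37 deg C under anaerobic conditions; viability was then read as ATP content by bioluminescence after 15-30 min at room temperature.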
TDP1 cell noCPT = qHTS for Inhibitors of human tyrosyl-DNA phosphodiesterase 1 (TDP1): qHTS in cells in absence of CPT; DT40 Tdp1-/- hTDP1 cells, no CPT, ATP luminescence, 48 h; Potency, µM (highest dose often 46.2 µM), for inactives: at the top dose activity change, negative = growth inhibition, actives largely listed as inhibitors; 420,000 compounds, 15% hits; AID 686978, 2013; note: potency is the fitted concentration of half-maximal effect; nearly all actives have a fitted effect of over 55% in size
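Readout: luminescence from CellTiter-Glo after 30 min in the dark at RT. Cells: DT40 Tdp1-/- with stable hTDP1, 400/well. Exposure: compounds alone, ≥48 hr, 37 °C.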
IL1B secr inh = inhibitors of inflammasome signaling (IL-1 beta secretion); THP-1 LPS/ATP IL-1B secretion, AlphaLISA, 16 h; stronger effect = lower value; activity change, % at 57.5 µM; 360,000 compounds, 4.7% hits; in the data active = activity change below about -50%; inconclusive = mostly about -30% to -49%
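Secreted IL-1B measured by AlphaLISA bead assay after 16 h compound exposure of THP-1 cells; compounds (final up to 57.5 uM) added 1 h before LPS (250 ng/mL) and ATP (1.25 mM) stimulation; lower signal means less secretion.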
DT40 TDP1 CPT = growth inhibition of DT40 Tdp1-/-;hTDP1 cells with camptothecin (screen for TDP1 inhibitors). chicken DT40 Tdp1-/-;hTDP1 cells + 20 nM CPT, ATP luminescence, 48 h. Potency, µM (titrated, usually from 46.2 µM), for the others: at the top dose activity change, negative = growth inhibition, most hits filed as inhibitors. 420,000 compounds, 12% hits; note: potency is the fitted concentration of half-maximal effect; nearly all actives have a fitted effect of over 55% in size
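Cell growth measured by CellTiter-Glo luminescence after a minimum 48 h, 37 C compound exposure with 20 nM CPT in Tdp1-knockout DT40 cells stably expressing hTDP1, seeded 400/well; qHTS titration format.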
ELG1 DNA repair = inhibitors of ELG1-dependent DNA repair in HEK293T cells. AID 504467. 330,000 compounds, 2.3% hits. Potency, µM (top dose mostly 46.1 µM), for inactives: at the highest dose activity change, negative = inhibition, most hits filed as inhibitors. HEK293T ELG1-luciferase reporter, luminescence, 16 h; DNA damage induced by 5-fluorouridine; note: potency is the fitted concentration of half-maximal effect; nearly all actives have a fitted effect of over 55% in size
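5-Fluorouridine DNA damage + compound/DMSO, 2,000 cells/well, 16 h, 37 °C/5% CO2. ONE-Glo, 30 min RT, luminescence. Readout = decrease in reporter signal.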
An asterisk follows results filed as active; ? = inconclusive; . = no result shown; [ ] = remark or other dose. Unless noted, calls come from the whole dose curve; as a rule, active = well fitted curve in the direction sought with a large enough effect; inconclusive = small, poorly fitted or top-dose-only effect, or another doubt; inactive = no such curve, though single readings can be large; an effect the other way counts as inactive or inconclusive. % is set by controls: 0 for no effect and ±100 for the full control effect.

SMILES | TDP1 block | Giardia kill | TDP1 cell noCPT | IL1B secr inh | DT40 TDP1 CPT | ELG1 DNA repair
CCc1ccc2nc(SCC(=O)N(CC)CC)c(C#N)cc2c1 | -8% | 5 | 15µM* | -5 | 21µM* | -25%
OC(c1ccc(F)cc1)c1nc(-c2ccoc2)cs1 (stereo unspecified) | . | . | -12% | -9 | -27% | .
O=C(C[n+]1ccc(Cc2ccccc2)cc1)Nc1ccc([N+](=O)[O-])cc1Cl | 4% | 15 | 15µM* | ? | ? | -7%
CS(=O)(=O)N1CCc2cc(C(=O)Nc3ccc(Br)cc3)ccc21 | . | 17 | -30% | -8 | -8% | -1%
CC(C)Oc1ccc(Cc2cnc(=S)[nH]c2N)cc1 | 2% | -18 | ? | 0 | -26% | 10%
CS(=O)(=O)c1nc2ccccc2n1Cc1ccccc1 | 5% | -21 | -1% | 12 | ? | -10%
Cc1ccc(NC(=O)CN2C(=O)S/C(=C/c3ccncc3)C2=O)cc1 | 5% | 2 | ? | -5 | 16µM* | 0%
Cc1cc(C(=O)NCCC(c2ccccc2)c2ccccc2)c(C)o1 | 8% | 11 | ? | -11 | 18µM* | 3%
CCN1CCc2c(sc(-n3cccc3)c2C(CCC(C)C)NC(=O)NCCC(=O)OC)C1 (stereo unspecified) | 2% | . | 26µM* | . | ? | .
COc1cc(NC(=O)CCCN2C(=O)CCn3nc(-c4cn(C)c5ccccc45)cc32)cc(OC)c1 | 4% | . | 18µM* | . | ? | .
CCn1c(CNC(=O)C23CC4CC(CC(C4)C2)C3)nnc1SCC(=O)Nc1ccc(F)cc1 | 3% | . | -26% | . | ? | .
O=C(Nc1cnn(Cc2ccc(F)cc2)c1)C(c1ccccc1)c1ccccc1 | 5% | -11 | 21µM* | -6 | ? | ?
COc1cc(/C=C(\C#N)c2ccccn2)ccc1OCc1ccccc1Cl | . | 15 | ? | -21 | 15µM* | ?
CCCCNC(=O)C1(C)CCCCCN1Cc1cc2ccccc2o1 (stereo unspecified) | . | . | ? | -26 | 18µM* | .
COC(=O)c1c(NC(=O)COc2cc(C)c(Cl)c(C)c2)sc2c1CCCC2 | -3%[12.3 µM] | . | 16% | . | 0% | .
COc1cc2c(cc1OC)-c1cc3ccc(OC)c(OC)c3c[n+]1CC2 | -7%[56.1 µM] | -28 | 5.2µM* | 21 | 5.2µM* | -1%
C=CCOC(=O)c1c(C)nc2cc3c(cc2c1C)OCO3 | 0% | 1 | -27% | 23 | -14% | ?
CCC1(O)CC2CN(CCc3c([nH]c4ccccc34)[C@@](C(=O)OC)(c3cc4c(cc3OC)N(C)C3[C@]45CCN4CC=C[C@@](CC)([C@@H](OC(C)=O)[C@]3(O)C(=O)OC)[C@H]45)C2)C1 (stereo partly specified) | 15%[56.1 µM] | . | . | . | . | .
CCNC(=S)NNC(=O)c1cc(-c2cccc(C)c2)nc2ccccc12 | 13% | -17 | 7.3µM* | -11 | 21µM* | ?
COc1ccc(NC(C)=O)cc1CNC(=O)COc1ccccc1C(=O)Nc1cccc(C)c1C | . | ? | 4.1µM* | -5 | ? | -29%
CC[C@]1(O)CC2CN(CCc3c([nH]c4ccccc34)[C@@](C(=O)OC)(c3cc4c(cc3OC)N(C)[C@H]3[C@@](O)(C(N)=O)[C@H](O)[C@]5(CC)C=CCN6CC[C@]43[C@@H]65)C2)C1 (stereo partly specified) | . | . | 0.34µM* | . | 0.34µM* | .
COc1ccc(CN2CCCC(n3cc(C(=O)N4CCCCC4)nn3)C2)c(OC)c1OC (stereo unspecified) | . | . | -12% | . | -5%[9.04 µM] | .
C=CCOc1ccc(C(=O)Nc2ncn[nH]2)cc1 | 6% | -8 | -23% | -9 | 2% | 22%
O=C(NCCc1ccccc1)C1CCN(Cc2ccccc2F)CC1 | -2% | 11 | -10% | 0 | 3% | -5%
CC1CCC(NC(=O)Cn2c(=O)oc3ccccc32)CC1 (stereo unspecified) | 8% | 7 | 4% | 2 | -2% | 6%
O=C(Cc1ccccc1Cl)NCc1cccnc1 | . | 20 | 11% | 13 | 6% | ?
